Reference: ChEMBL document CHEMBL3433997, “St. Jude Leishmania screening dataset” (2016)

Legend:
Assay type in all cases: functional
[1] = target: Solute carrier family 2, facilitated glucose transporter member 1 (Homo sapiens) (UniProt P11166); experiment: ST_JUDE_LEISH: Cytotoxicity at 2uM final concentration against transgenic Leishmania Mexicana promastigotes LmGLUT1 that are glucose transport deficient and complemented with the human glucose transporter GLUT1. Activity is measured by DNA content using SYBR green in vitro
Solute carrier family 2, facilitated glucose transporter member 1 (Homo sapiens), sequence (P11166 whole entry): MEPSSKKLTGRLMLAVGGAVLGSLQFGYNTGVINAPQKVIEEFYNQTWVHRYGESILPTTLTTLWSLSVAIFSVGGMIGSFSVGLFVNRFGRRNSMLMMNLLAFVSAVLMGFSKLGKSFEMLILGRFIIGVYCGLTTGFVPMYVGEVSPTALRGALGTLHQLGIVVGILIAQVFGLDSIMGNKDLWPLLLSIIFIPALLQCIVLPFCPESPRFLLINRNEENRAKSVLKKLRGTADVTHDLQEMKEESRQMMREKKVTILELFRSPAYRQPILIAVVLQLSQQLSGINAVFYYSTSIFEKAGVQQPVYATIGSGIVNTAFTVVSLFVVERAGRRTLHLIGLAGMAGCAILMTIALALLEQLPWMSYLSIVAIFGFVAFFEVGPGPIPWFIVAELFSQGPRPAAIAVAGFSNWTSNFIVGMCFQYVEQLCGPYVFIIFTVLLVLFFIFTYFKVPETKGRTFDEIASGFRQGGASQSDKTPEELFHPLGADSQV

[2] = target: Hexose transporter 1 (Plasmodium falciparum) (UniProt O97467); experiment: ST_JUDE_LEISH: Cytotoxicity at 2uM final concentration against transgenic Leishmania Mexicana promastigotes LmPfHT that are glucose transport deficient and complemented with the Plasmodium falciparum hexose transporter. Activity is measured by DNA content using SYBR green in vitro
[3] = target: Glucose transporter (Leishmania mexicana) (UniProt O61059); experiment: ST_JUDE_LEISH: Cytotoxicity at 2uM final concentration against transgenic Leishmania Mexicana promastigotes LmGT2 that are glucose transport deficient and complemented with the L. Mexicana glucose transporter 2. Activity is measured by DNA content using SYBR green in vitro

SMILES	inhibition [1] [%]	inhibition [2] [%]	inhibition [3] [%]
Cc1cccc2nc(-c3ccc(-c4ccc(CNCCCN5CCCC5=O)cc4)cc3)[nH]c12	7.88	5.8	4.42
CCCCCCCCN1CCCN(C(=O)c2cccc(NC(=O)Nc3ccc4ccccc4c3)c2)CC1	0.2	-0.59	-0.77
CN1CCN(Cc2c(O)ccc3c(=O)c(Oc4ccc(C(C)(C)C)cc4)c(C(F)(F)F)oc23)CC1	70.7	74.1	46.6
OC(CNc1ccnc(Nc2ccccc2)n1)c1ccc(C(F)(F)F)cc1 (stereo unspecified)	5.97	5.69	1.23
Nc1ccc(-c2csc(Nc3ccncc3)n2)cc1	2.7	1.93	2.21
Fc1ccccc1CNc1ncc(-c2ccsc2)c(-c2nccs2)n1	-0.99	0.2	-3
O=C(N[C@@H](Cc1ccccc1)C(=O)NCc1cccc(C(F)(F)F)c1)c1ccc(O)c(-c2ccc(Cl)c(Cl)c2)c1	3.7	0.97	-2.02
O=C(N[C@@H](CC1CCCCC1)C(=O)NCCc1ccc(Cl)c(Cl)c1)c1ccc(O)c(-c2ccc(Cl)c(Cl)c2)c1	0.23	0.3	1.25
O=S1(=O)NCc2ccc(Nc3nccc(Nc4ccc5c(cnn5Cc5ccccc5)c4)n3)cc21	-0.8	6.35	-1.65
COc1ccc(NC(=O)c2ccc(Br)c(C)c2)cc1N1CCN(CCCc2c[nH]c3ccccc23)CC1	-0.69	-0.68	-0.4
CN(C)c1ccc(-c2csc(C(=O)NC3CCN(CCC(C)(C)C)C3)c2)cc1 (stereo unspecified)	3.05	4.39	2.37
CN(CCNCc1ccc(-c2cccc(-c3nc4ccccc4[nH]3)c2)cc1)S(C)(=O)=O	0.68	0.26	1.73
